In PubChem BioAssay AID1159580 (chemical genetic matrix, 2015):
Screen size: about 5,500 compounds; about 2,000 (36%) were called active. About 18% were inconclusive and are not listed. Rule as the data show it: active = normalized growth mostly below about 0.91 (no sharp cut-off); inconclusive = no clear call, values can overlap the other calls; inactive = mostly above about 0.92. This is one part of the list.

Assay: chemical genetic growth profiling, strain panel (AID 1159580);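 also: tested at 20 µM; growth read once vehicle control cultures reached saturation at 30 °C; 1 = growth at the plate median or of vehicle wells; lower values mean less growth of the strain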
Settings: S. cerevisiae deletion strains, growth OD
[1] = locus YAR019C, strain CDC15, stronger effect = lower value
[2] = locus YBL105C, strain PKC1, stronger effect = lower value
[3] = locus YBR135W, strain CKS1, stronger effect = lower value
[4] = locus YBR136W, strain MEC1, stronger effect = lower value
[5] = locus YBR160W, strain CDC28, stronger effect = lower value
[6] = locus YDL017W, strain CDC7, stronger effect = lower value
[7] = locus YDL028C, strain MPS1, stronger effect = lower value
[8] = locus YDL101C, strain DUN1, stronger effect = lower value
[9] = locus YDL108W, strain KIN28, stronger effect = lower value
[10] = locus YDL132W, strain cdc53, stronger effect = lower value
[11] = locus YDL214C, strain PRR2, stronger effect = lower value
[12] = locus YDR052C, strain DBF4, stronger effect = lower value
[13] = locus YDR054C, strain cdc34, stronger effect = lower value
[14] = locus YDR226W, strain ADK1, stronger effect = lower value
[15] = locus YDR477W, strain SNF1, stronger effect = lower value
[16] = locus YER123W, strain YCK3, stronger effect = lower value
[17] = locus YER133W, strain GLC7, stronger effect = lower value
[18] = locus YFL009W, strain cdc4, stronger effect = lower value
[19] = locus YFL029C, strain CAK1, stronger effect = lower value
[20] = locus YFR003C, strain YPI1, stronger effect = lower value
[21] = locus YFR019W, strain FAB1, stronger effect = lower value
[22] = locus YFR028C, strain CDC14, stronger effect = lower value
[23] = locus YGR040W, strain KSS1, stronger effect = lower value
[24] = locus YGR052W, strain FMP48, stronger effect = lower value
[25] = locus YGR092W, strain DBF2, stronger effect = lower value
[26] = locus YHR030C, strain SLT2, stronger effect = lower value
[27] = locus YHR079C, strain IRE1, stronger effect = lower value
[28] = locus YHR082C, strain KSP1, stronger effect = lower value
[29] = locus YHR205W, strain SCH9, stronger effect = lower value
[30] = locus YIL147C, strain SLN1, stronger effect = lower value
[31] = locus YJL095W, strain BCK1, stronger effect = lower value
[32] = locus YJL128C, strain PBS2, stronger effect = lower value
[33] = locus YJL157C, strain FAR1, stronger effect = lower value
[34] = locus YJR016C, strain ILV3, stronger effect = lower value
[35] = locus YJR066W, strain TOR1 (second series), stronger effect = lower value
[36] = locus YJR066W, strain TOR1, stronger effect = lower value
[37] = locus YKL048C, strain ELM1, stronger effect = lower value
[38] = locus YKL067W, strain YNK1, stronger effect = lower value
[39] = locus YKL101W, strain HSL1, stronger effect = lower value
[40] = locus YKL193C, strain SDS22, stronger effect = lower value
[41] = locus YKL203C, strain TOR2, stronger effect = lower value
[42] = locus YLR113W, strain HOG1, stronger effect = lower value
[43] = locus YLR133W, strain CKI1, stronger effect = lower value
[44] = locus YLR403W, strain SFP1, stronger effect = lower value
[45] = locus YML070W, strain DAK1, stronger effect = lower value
[46] = locus YMR001C, strain CDC5, stronger effect = lower value
[47] = locus YMR205C, strain PFK2 (second series), stronger effect = lower value
[48] = locus YMR277W, strain FCP1, stronger effect = lower value
[49] = locus YNL006W, strain LST8, stronger effect = lower value
[50] = locus YNL020C, strain ARK1, stronger effect = lower value
[51] = locus YNL161W, strain CBK1, stronger effect = lower value
[52] = locus YNL183C, strain NPR1, stronger effect = lower value
[53] = locus YNL207W, strain RIO2, stronger effect = lower value
[54] = locus YNL222W, strain SSU72, stronger effect = lower value
[55] = locus YNL307C, strain MCK1 (second series), stronger effect = lower value
[56] = locus YOL078W, strain AVO1, stronger effect = lower value
[57] = locus YOL136C, strain PFK27, stronger effect = lower value
[58] = locus YOR061W, strain CKA2, stronger effect = lower value
[59] = locus YOR119C, strain RIO1, stronger effect = lower value
[60] = locus YOR231W, strain MKK1, stronger effect = lower value
[61] = locus YOR329C, strain SCD5, stronger effect = lower value
[62] = locus YPL031C, strain PHO85, stronger effect = lower value
[63] = locus YPL153C, strain RAD53, stronger effect = lower value
[64] = locus YPL209C, strain IPL1, stronger effect = lower value
[65] = locus YPL256C, strain CLN2, stronger effect = lower value
[66] = locus YPR025C, strain CCL1, stronger effect = lower value
[67] = locus YPR106W, strain ISR1, stronger effect = lower value
[68] = locus YPR111W, strain DBF20, stronger effect = lower value
[69] = strain NNK1, stronger effect = lower value
[70] = strain TSCII, stronger effect = lower value

Measured: normalized growth

Cc1cc(Cl)ccc1NC(=S)NNC(=S)Nc1ccc(F)cc1
inactive: [1] 0.968 | [2] 0.974 | [3] 0.972 | [4] 0.97 | [5] 0.966 | [6] 0.975 | [7] 0.969 | [8] 0.973 | [9] 0.97 | [10] 0.966 | [11] 0.943 | [12] 0.968 | [13] 0.943 | [14] 0.971 | [15] 0.898 | [16] 0.878 | [17] 0.925 | [18] 0.964 | [19] 0.965 | [20] 0.957 | [21] 0.964 | [22] 0.956 | [23] 0.912 | [24] 1.04 | [25] 0.863 | [27] 0.902 | [28] 0.986 | [29] 0.914 | [30] 0.964 | [31] 0.869 | [32] 0.93 | [33] 0.919 | [34] 0.96 | [35] 0.911 | [36] 0.917 | [37] 0.97 | [38] 0.916 | [39] 0.935 | [40] 0.964 | [41] 0.954 | [42] 0.929 | [43] 0.926 | [44] 0.896 | [45] 0.928 | [46] 0.965 | [47] 0.939 | [48] 0.95 | [49] 0.964 | [50] 0.921 | [51] 0.973 | [52] 0.923 | [53] 0.961 | [54] 0.972 | [55] 0.9 | [56] 0.957 | [57] 0.916 | [58] 0.937 | [59] 0.977 | [60] 0.924 | [61] 0.972 | [62] 0.899 | [63] 0.884 | locus YPL204W, strain HRR25, stronger effect = lower value 0.861 | [64] 0.969 | [65] 0.904 | [66] 0.973 | [67] 0.971 | [68] 0.969 | [69] 0.96 | [70] 0.966
active: [26] 0.763

O=C(NNC(=S)Nc1ccc(F)cc1)c1ccccc1Cl
inactive: locus YAL013W, strain DEP1, stronger effect = lower value 0.987 | locus YBR229C, strain ROT2, stronger effect = lower value 1 | locus YCL061C, strain MRC1, stronger effect = lower value 1 | [8] 1.04 | locus YDL134C, strain PPH21, stronger effect = lower value 0.976 | locus YDR150W, strain NUM1, stronger effect = lower value 0.987 | locus YEL061C, strain CIN8, stronger effect = lower value 0.958 | locus YGR078C, strain PAC10, stronger effect = lower value 0.972 | locus YGR229C, strain SMI1, stronger effect = lower value 0.97 | [26] 0.948 | locus YHR087W, strain rtc3, stronger effect = lower value 0.977 | locus YJR043C, strain POL32, stronger effect = lower value 1.01 | locus YJR075W, strain HOC1, stronger effect = lower value 1.01 | locus YKL190W, strain CNB1, stronger effect = lower value 0.966 | locus YLR039C, strain RIC1, stronger effect = lower value 0.933 | locus YLR058C, strain SHM2 (second series), stronger effect = lower value 0.98 | locus YLR085C, strain ARP6, stronger effect = lower value 0.897 | locus YLR262C, strain YPT6, stronger effect = lower value 0.963 | locus YML094W, strain GIM5, stronger effect = lower value 0.96 | locus YMR219W, strain ESC1, stronger effect = lower value 1.01 | locus YMR263W, strain SAP30, stronger effect = lower value 0.977 | locus YNL128W, strain TEP1, stronger effect = lower value 0.971 | locus YNL153C, strain GIM3, stronger effect = lower value 1.01 | locus YNL298W, strain CLA4 (second series), stronger effect = lower value 0.923 | locus YNL322C, strain KRE1, stronger effect = lower value 0.997 | locus YNR030W, strain Alg12, stronger effect = lower value 0.94 | locus YPL055C, strain LGE1, stronger effect = lower value 0.921 | locus YPL241C, strain CIN2, stronger effect = lower value 1.01 | locus YPR135W, strain CTF4, stronger effect = lower value 0.982
active: locus YOL006C, strain TOP1, stronger effect = lower value 0.629

O=C(c1ccccc1)c1cc(Cl)ccc1NC(=S)Nc1ccc(F)cc1
inactive: [1] 0.984 | [2] 0.992 | [3] 0.99 | [4] 0.987 | [5] 0.998 | [6] 0.996 | [7] 0.994 | [8] 0.996 | [9] 0.985 | [10] 0.992 | [11] 0.968 | [12] 0.994 | [13] 0.994 | [14] 0.993 | [15] 0.982 | [16] 0.95 | [17] 0.977 | [18] 0.986 | [19] 0.987 | [20] 0.988 | [21] 0.945 | [22] 0.991 | [23] 0.967 | [24] 1.02 | [25] 0.989 | [26] 0.97 | [27] 0.997 | [28] 1.12 | [29] 0.988 | [30] 0.994 | [31] 0.988 | [32] 0.947 | [33] 0.962 | [34] 0.988 | [35] 0.937 | [36] 1.05 | [37] 0.99 | [38] 0.968 | [39] 0.971 | [40] 0.991 | [41] 1 | [43] 0.983 | [44] 0.974 | [45] 0.978 | [46] 0.995 | [47] 0.977 | [48] 0.976 | [49] 0.992 | [50] 0.983 | [51] 0.992 | [52] 1.02 | [53] 0.992 | [54] 0.987 | [55] 0.968 | [56] 0.999 | [57] 0.969 | [58] 0.973 | [59] 1.05 | [60] 0.994 | [61] 0.993 | [62] 0.969 | [63] 0.988 | [64] 0.993 | [65] 0.985 | [66] 0.99 | [67] 0.997 | [68] 0.963 | [69] 0.995 | [70] 0.991
active: [42] 0.858
